{"source": "PubChem BioAssay AID2330", "about": "(Broad Institute, 2010)", "note": "In all, about 37,000 compounds went through this assay and about 2,800 (7.6%) were called active. Roughly 1% stayed inconclusive and do not appear here. Rule as the data show it: active = inhibition above about 80%; inconclusive = no clear call, values can overlap the other calls; inactive = below that. The full list was thinned out, with actives kept by preference."}
{"test": "NOMO-1 AML cell viability reduction, primary screen, STK33 inhibitor project, CellTiter-Glo luminescence (AID 2330)", "details": "NOMO-1 AML viability, 72 h, stronger effect = higher value, concentration not given here"}
{"smiles": "Cc1cc(=O)[nH]c(SCc2cn3c(C)cc(C)nc3n2)n1", "inhibition": "-6.02% (inactive)"}
{"smiles": "C[C@@H]1CN([C@@H](C)CO)C(=O)Cc2cc(NC(=O)Nc3ccc4c(c3)OCO4)ccc2O[C@@H]1CN(C)CC1CCCCC1", "inhibition": "88.2% (active)"}
{"smiles": "C[C@@H]1CN([C@@H](C)CO)C(=O)c2cccc(NS(=O)(=O)c3ccc(F)cc3)c2O[C@H]1CN(C)C(=O)NC1CCCCC1", "inhibition": "4.03% (inactive)"}
{"smiles": "Cc1cc(C(=O)Nc2cccc3c2O[C@@H](CN(C)Cc2ccc(C(=O)O)cc2)[C@H](C)CN([C@@H](C)CO)C3=O)n(C)n1", "inhibition": "0.233% (inactive)"}
{"smiles": "COc1ccc(NC(=O)N(C)C[C@@H]2OCCCC[C@@H](C)Oc3ccc(NC(=O)NC4CCCCC4)cc3C(=O)N([C@H](C)CO)C[C@@H]2C)cc1", "inhibition": "-2.15% (inactive)"}
{"smiles": "Cc1ccc(-c2nc(S(=O)(=O)c3ccc(Br)cc3)c(SCC(N)=O)o2)cc1", "inhibition": "11.1% (inactive)"}
{"smiles": "C[C@@H]1CN([C@@H](C)CO)C(=O)c2cc(NS(C)(=O)=O)ccc2O[C@H]1CN(C)C(=O)Nc1ccc(F)cc1", "inhibition": "37.9% (inactive)"}
{"smiles": "C[C@H](CO)N1C[C@H](C)[C@@H](CN(C)Cc2ccc(Cl)c(Cl)c2)Oc2ccc(NS(=O)(=O)c3ccccc3)cc2C1=O", "inhibition": "20.4% (inactive)"}
{"smiles": "C[C@H](CO)N1C[C@H](C)[C@H](CN(C)S(=O)(=O)c2ccccc2)Oc2c(NC(=O)CCCCCC(=O)Nc3ccccc3N)cccc2C1=O", "inhibition": "68.1% (inactive)"}
{"smiles": "C[C@@H]1CN([C@@H](C)CO)C(=O)c2cccc(NC(=O)c3ccc(-c4nccs4)cc3)c2O[C@@H]1CN(C)Cc1ccncc1", "inhibition": "35.3% (inactive)"}
{"smiles": "c1ccc(-n2c(SCc3nc4ccccc4s3)nnc2-c2ccncc2)cc1", "inhibition": "37.8% (inactive)"}
{"smiles": "C[C@@H]1CN([C@@H](C)CO)C(=O)Cc2cc(NC(=O)CCCCCC(=O)Nc3ccccc3N)ccc2O[C@@H]1CN(C)C(=O)NC1CCCCC1", "inhibition": "8.04% (inactive)"}
{"smiles": "COc1ccc(NC(=O)Nc2ccc3c(c2)C(=O)N([C@H](C)CO)C[C@H](C)[C@@H](CN(C)C(=O)Nc2ccc4c(c2)OCO4)O3)cc1", "inhibition": "14.3% (inactive)"}
{"smiles": "C[C@H](CO)N1C[C@H](C)[C@H](CN(C)C)Oc2c(NS(=O)(=O)c3ccc(Cl)cc3)cccc2C1=O", "inhibition": "17.7% (inactive)"}
{"smiles": "C[C@H](CO)N1C[C@H](C)[C@H](CN(C)C(=O)Nc2ccccc2)Oc2c(NC(=O)Nc3ccc(C(F)(F)F)cc3)cccc2C1=O", "inhibition": "96.2% (active)"}
{"smiles": "Cc1cc(C(=O)Nc2cccc3c2O[C@@H](CN(C)Cc2ccc4c(c2)OCO4)[C@@H](C)CN([C@@H](C)CO)C3=O)n(C)n1", "inhibition": "9.25% (inactive)"}
{"smiles": "CC(C)NC(=O)N(C)C[C@H]1Oc2ccc(NS(C)(=O)=O)cc2CC(=O)N([C@@H](C)CO)C[C@@H]1C", "inhibition": "-17.4% (inactive)"}
{"smiles": "CC(C)NC(=O)Nc1ccc2c(c1)CC(=O)N([C@H](C)CO)C[C@@H](C)[C@@H](CN(C)C(=O)Nc1ccc3c(c1)OCO3)O2", "inhibition": "21.8% (inactive)"}
{"smiles": "C[C@H](CO)N1C[C@H](C)[C@@H](CN(C)Cc2ccc(C(=O)Nc3ccccc3N)cc2)Oc2c(NC(=O)C3CC3)cccc2C1=O", "inhibition": "106% (active)"}
{"smiles": "O=C(CSc1nnc(-c2ccccc2)n1-c1ccc(Cl)cc1)Nc1ccc(Cl)cc1", "inhibition": "83.3% (active)"}
{"smiles": "C[C@H](CO)N1C[C@H](C)[C@H](CN(C)S(C)(=O)=O)Oc2ccc(NC(=O)Nc3ccc(F)cc3)cc2C1=O", "inhibition": "14.7% (inactive)"}
{"smiles": "COc1ccc(-c2nnc(SCC(=O)Nc3cccc(SC)c3)n2C)cc1", "inhibition": "-20% (inactive)"}
{"smiles": "CCOC(=O)c1nnn2c3ccccc3c(=O)n(C)c12", "inhibition": "-3.54% (inactive)"}
{"smiles": "C[C@H]1CN([C@@H](C)CO)C(=O)c2cc(NC(=O)Nc3ccc4c(c3)OCO4)ccc2O[C@H]1CN(C)S(=O)(=O)c1ccc(F)cc1", "inhibition": "18.9% (inactive)"}
{"smiles": "COc1ccc2nc3c(nc2c1)C(=O)c1ccccc1C3=O", "inhibition": "29.2% (inactive)"}
{"smiles": "N#Cc1cccc(CSc2nnc(CCCO)n2-c2ccccc2)c1", "inhibition": "-3.86% (inactive)"}
{"smiles": "COc1ccc(S(=O)(=O)Nc2ccc3c(c2)C(=O)N([C@H](C)CO)C[C@H](C)[C@H](CN(C)Cc2ccc(C(F)(F)F)cc2)O3)cc1", "inhibition": "51.7% (inactive)"}
{"smiles": "C[C@H]1CN([C@@H](C)CO)C(=O)c2cccc(NC(=O)Nc3ccccc3)c2O[C@@H]1CN(C)S(C)(=O)=O", "inhibition": "-0.709% (inactive)"}
{"smiles": "C[C@H](CO)N1C[C@H](C)[C@@H](CN(C)S(C)(=O)=O)Oc2c(NC(=O)c3ccc(-c4nccs4)cc3)cccc2C1=O", "inhibition": "3.98% (inactive)"}
{"smiles": "COc1ccc(OC)c(NC(=O)c2cnn(-c3ccccc3Cl)c2NC(=O)c2ccco2)c1", "inhibition": "21.2% (inactive)"}
{"smiles": "CC(C)NC(=O)Nc1cccc2c1O[C@H](CN(C)CC1CCCCC1)[C@H](C)CN([C@H](C)CO)C2=O", "inhibition": "7.14% (inactive)"}
{"smiles": "C[C@H](CO)N1C[C@H](C)[C@H](CN(C)CC2CCCCC2)Oc2ccc(NC(=O)CCCCCC(=O)Nc3ccccc3N)cc2CC1=O", "inhibition": "141% (active)"}
{"smiles": "C[C@@H]1CC[C@]2(C)[C@H](CC[C@@H](O)[C@]2(C)O)[C@@]1(C)CC(=O)c1ccoc1", "inhibition": "9.78% (inactive)"}
{"smiles": "COC(=O)c1cc(C)sc1NC(=S)Nc1ncn(Cc2ccc(F)cc2Cl)n1", "inhibition": "109% (active)"}
{"smiles": "Cc1cc(=O)oc2cc(OCc3cccc(F)c3)ccc12", "inhibition": "25.5% (inactive)"}
{"smiles": "C[C@@H]1CN([C@@H](C)CO)C(=O)c2cc(NS(=O)(=O)c3ccccc3)ccc2O[C@H]1CN(C)CC1CCCCC1", "inhibition": "-8.05% (inactive)"}
{"smiles": "COC(=O)c1ccc(C(=O)OC)c(NC(=O)COc2ccc(C)cc2)c1", "inhibition": "13.3% (inactive)"}
{"smiles": "C[C@@H]1CN([C@@H](C)CO)C(=O)c2cccc(NC(=O)c3cnccn3)c2O[C@H]1CN(C)S(=O)(=O)c1cccs1", "inhibition": "9.49% (inactive)"}
{"smiles": "C[C@H]1CN([C@@H](C)CO)C(=O)Cc2cc(NC(=O)Cc3cn(C)c4ccccc34)ccc2O[C@@H]1CN(C)Cc1ccccc1", "inhibition": "32.3% (inactive)"}
{"smiles": "COc1ccccc1NC(=O)c1ccc(OCC(=O)O)cc1", "inhibition": "-18.7% (inactive)"}
{"smiles": "Cc1cc(C)c(OCC(=O)Nc2cccnc2)c(Br)c1", "inhibition": "5.52% (inactive)"}
{"smiles": "CCC(=O)O[C@]1(C(=O)CCl)[C@@H](C)CC2C3CCC4=CC(=O)C=C[C@]4(C)[C@@]3(F)[C@@H](O)C[C@@]21C", "note": "(some centres undefined)", "inhibition": "7.72% (inactive)"}
{"smiles": "C[C@H]1CN([C@@H](C)CO)C(=O)Cc2cc(NC(=O)Cc3ccccc3)ccc2O[C@@H]1CN(C)Cc1ccc(Cl)c(Cl)c1", "inhibition": "96.8% (active)"}
{"smiles": "C[C@H](CO)N1C[C@H](C)[C@H](CN(C)C(=O)Nc2ccc(C(F)(F)F)cc2)Oc2ccc(NS(C)(=O)=O)cc2CC1=O", "inhibition": "-2.28% (inactive)"}
{"smiles": "C[C@@H]1CN([C@@H](C)CO)C(=O)c2cccc(NC(=O)c3ccncc3)c2O[C@@H]1CN(C)CC1CC1", "inhibition": "4.97% (inactive)"}
{"smiles": "Cc1ccc(S(=O)(=O)Nc2cccc3c2O[C@@H](CN(C)S(=O)(=O)c2ccc(C)cc2)[C@H](C)CN([C@@H](C)CO)C3=O)cc1", "inhibition": "4.36% (inactive)"}
{"smiles": "OC(c1nc2ccccc2[nH]1)C(O)C(O)C(O)c1nc2ccccc2[nH]1", "note": "(centres undefined)", "inhibition": "-2.04% (inactive)"}
{"smiles": "Cc1ccc2c(c1)CCCN2S(=O)(=O)c1cc(OCC(N)=O)c(C)cc1Cl", "inhibition": "93.4% (active)"}
{"smiles": "CNC[C@H]1Oc2c(NC(=O)C3CC3)cccc2C(=O)N([C@@H](C)CO)C[C@@H]1C", "inhibition": "15.2% (inactive)"}
{"smiles": "Cc1cc(=O)[nH]c(SCC(=O)Nc2cccc3ccccc23)n1", "inhibition": "-1.97% (inactive)"}
{"smiles": "CC(C)NC(=O)N(C)C[C@H]1Oc2c(NS(C)(=O)=O)cccc2C(=O)N([C@@H](C)CO)C[C@H]1C", "inhibition": "12.9% (inactive)"}
{"smiles": "O=C(CSc1nnc2ccc3ccccc3n12)Nc1ccc2c(c1)OCCO2", "inhibition": "12.1% (inactive)"}
{"smiles": "COc1ccc(OC(C)C(=O)Nc2ccc(OC)c(OC)c2)cc1", "note": "(centres undefined)", "inhibition": "-22% (inactive)"}
{"smiles": "COc1ccc(NC(=S)SC)cc1OC", "inhibition": "87.2% (active)"}
{"smiles": "CCCCCCc1ccc(O)cc1O", "inhibition": "108% (active)"}
{"smiles": "COc1ccccc1NC(=O)c1ccc(OCC(=O)Nc2ccccc2F)cc1", "inhibition": "2.43% (inactive)"}
{"smiles": "Cc1ccc(NC(N)=O)cc1", "inhibition": "0.872% (inactive)"}
{"smiles": "COc1ccc(OC)c(NC(=O)Cn2cc(C(=O)C3CC3)c3ccccc32)c1", "inhibition": "-2.38% (inactive)"}
{"smiles": "Cc1cc(C(=O)Nc2cccc3c2O[C@@H](CN(C)Cc2ccncc2)[C@@H](C)CN([C@@H](C)CO)C3=O)n(C)n1", "inhibition": "19.4% (inactive)"}
{"smiles": "C[C@@H]1CN([C@@H](C)CO)C(=O)c2cc(NC(=O)Nc3ccc4c(c3)OCO4)ccc2O[C@@H]1CN(C)Cc1ccc(Oc2ccccc2)cc1", "inhibition": "66% (inactive)"}
{"smiles": "Cn1c(=O)c2c(nc(SCC(=O)O)n2Cc2ccc(F)cc2)n(C)c1=O", "inhibition": "17.9% (inactive)"}
{"smiles": "Cc1noc(C)c1NC(=O)Nc1cccc2c1O[C@@H](CN(C)Cc1ccc3c(c1)OCO3)[C@@H](C)CN([C@@H](C)CO)C2=O", "inhibition": "13.5% (inactive)"}
{"smiles": "O=C(Nc1ccc(OCc2ccccc2)cc1)OCC1CN(Cc2ccccc2)CCO1", "note": "(centres undefined)", "inhibition": "113% (active)"}
{"smiles": "C[C@@H]1CN([C@H](C)CO)C(=O)c2cccc(NS(=O)(=O)c3ccc(Cl)cc3)c2O[C@@H]1CN(C)CC1CC1", "inhibition": "0.793% (inactive)"}
